Screening data deposited in PubChem BioAssay by National Center for Advancing Translational Sciences (NCATS).
Only some compounds are listed: those with a hit (about 11% of all), similar ones and a draw of the others.
HttQ103 aggreg: reduces HttQ103-GFP aggregates in PC12 cells; PC12 HttQ103-GFP aggregates, Acumen cytometry, 40 h; 1.1% of 220,000 active; AID 1688; Potency, µM (series often up to 46.1 µM), inactives show top-dose activity change, negative = inhibition, most hits filed as inhibitors; note: potency is the fitted concentration of half-maximal effect; % is set by controls: 0 for no effect and ±100 for the full control effect; nearly all actives have a fitted effect of over 60% in size
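Aggregates are detected as GFP objects 1–25 µm with signal 6 STDEV over background in lysates of induced PC12 cells. These carry Huntingtin exon 1 with 103 glutamines fused to GFP under an ecdysone promoter; compounds titrated.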
HPGD inh: HPGD (human) dehydrogenase inhibition; 4.3% of 150,000 active; P15428; purified HPGD, NADH fluorescence kinetic, PGE2 substrate; Potency, µM, for inactives: at the highest dose activity change, negative = inhibition, most hits filed as inhibitors; active = well fitted inhibition curve with a large enough effect, not every such curve was filed as active; inconclusive = small, poorly fitted or top-dose-only effect, or another doubt; inactive = no such curve, though single readings can be large or run the other way; note: potency is the fitted concentration of half-maximal effect; % is set by controls: 0 for no effect and ±100 for the full control effect
Target sequence (P15428 whole entry, looked up): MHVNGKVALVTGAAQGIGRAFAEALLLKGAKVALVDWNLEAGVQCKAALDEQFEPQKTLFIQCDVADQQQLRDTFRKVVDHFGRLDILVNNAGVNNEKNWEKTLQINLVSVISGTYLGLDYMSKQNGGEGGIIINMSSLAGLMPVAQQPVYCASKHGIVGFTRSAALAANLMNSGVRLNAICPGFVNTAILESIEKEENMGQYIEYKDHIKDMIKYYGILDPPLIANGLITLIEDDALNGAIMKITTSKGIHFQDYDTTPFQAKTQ
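20 nM HPGD preincubated 15 min at room temperature with compound in 50 mM Tris-HCl pH 8, 0.01% Tween 20. Started with 1 mM NAD+ and 30 uM prostaglandin E2; NADH fluorescence (360/450 nm) read 5 times over 30-s intervals, last minus first.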
PNC inhibitor: perinucleolar compartment assembly inhibition; PC3M PTB-GFP, PNC prevalence imaging, 16 h; hits give low values; activity change (PNC), negative = inhibition, % at 10 µM; 3.1% of 140,000 active; AID 2417;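 active = readout at or below -70, meaning at least 70% loss of cells showing the perinucleolar compartment, a nuclear body marking cancer cells; inconclusive = readout between -30 and a set limit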;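 note: plate controls were DMSO wells for no effect and camptothecin positive control wells for full effect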
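PC3M cells stably expressing PTB-GFP, 750–1000 cells/well, treated 16 h at 37 °C with compound (23 nl of library stock), in duplicate. After paraformaldehyde fixation and Hoechst stain, imaged at 20x; PNC prevalence scored by image analysis.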
CBFb RUNX1 block: inhibitors of human CBF-beta and RUNX1 interaction; AlphaScreen CBFb-His/RUNX1-biotin binding, biochemical; Potency, µM (series often up to 59.8 µM), for the others: top-dose activity, negative = inhibition, actives largely listed as inhibitors; 230,000 tested, under 10 active; AID 1477; note: % of control where 0% means no effect
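CBFb-His/RUNX1-biotin, 30 nM each, preincubated 20 min RT; compound 15 min RT; Ni + streptavidin beads 50 ng each, 90 min RT; AlphaScreen read.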
ALDH1A1 inh: ALDH1A1 (human) enzyme inhibition | Potency, µM (top dose mostly 75.3 µM), for the others: top-dose activity, negative = inhibition, actives largely listed as inhibitors | AID 1030 | 7.3% of 220,000 active | Purified ALDH1A1, NADH fluorescence, propionaldehyde substrate; active = well fitted inhibition curve with a large enough effect, not every such curve was filed as active; inconclusive = small, poorly fitted or top-dose-only effect, or another doubt; inactive = no such curve, though single readings can be large or run the other way;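 note: potency is the fitted concentration of half-maximal effect; plate controls were no enzyme wells and a reference inhibitor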
Target sequence (P00352 whole entry, looked up): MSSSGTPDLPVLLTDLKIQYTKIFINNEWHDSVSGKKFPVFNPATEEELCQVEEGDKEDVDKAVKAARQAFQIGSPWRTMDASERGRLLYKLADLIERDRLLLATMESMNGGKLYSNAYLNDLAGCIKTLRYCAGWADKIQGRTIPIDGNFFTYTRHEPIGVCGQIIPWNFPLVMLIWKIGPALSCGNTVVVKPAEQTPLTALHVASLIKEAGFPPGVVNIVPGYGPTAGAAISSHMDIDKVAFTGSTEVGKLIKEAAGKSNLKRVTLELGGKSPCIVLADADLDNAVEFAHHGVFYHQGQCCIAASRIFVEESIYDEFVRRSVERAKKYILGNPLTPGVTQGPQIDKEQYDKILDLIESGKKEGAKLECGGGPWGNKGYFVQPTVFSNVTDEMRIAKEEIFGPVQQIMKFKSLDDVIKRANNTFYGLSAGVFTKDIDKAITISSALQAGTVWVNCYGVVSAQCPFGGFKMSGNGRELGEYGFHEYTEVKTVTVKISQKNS
HTT ATP protect: Huntington cell model cytoprotection by ATP luminescence; PC12 HTT-Q103 induced, cytoprotection, ATP luminescence, 40 h; Potency, µM (highest dose often 56.4 µM), inactives show cytoprotection (ATP increase), most hits filed as activators; 0.14% of 230,000 active; note: potency is the fitted concentration of half-maximal effect; % of control where 0% means no effect; nearly all actives have a fitted effect of over 45% in size
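Compounds were screened for protection of PC12 cells against cell death after tebufenozide induction (100 nM final) of mutant Huntingtin exon 1 (Q103) fused to GFP.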
* = called active by the depositor; ? = inconclusive; / = no result shown; [ ] = remark or other dose. Unless noted, calls come from the whole dose curve; as a rule, active = well fitted curve in the direction sought with a large enough effect; inconclusive = small, poorly fitted or top-dose-only effect, or another doubt; inactive = no such curve, though single readings can be large; an effect the other way counts as inactive or inconclusive.

SMILES	HttQ103 aggreg	HPGD inh	PNC inhibitor	CBFb RUNX1 block	ALDH1A1 inh	HTT ATP protect
Cc1ccc(C)c(C(C)NC(=O)c2ccc(Br)o2)c1 (centres undefined)	-2.7%[9.22 µM]	/	/	-1.6%	3.98µM*	-33.0%
CN(C)c1ccc(NS(=O)(=O)c2cc(Cl)ccc2Cl)cc1	?	-7.9%	?	-27.3%	?	0.794µM*
COc1cc2c3c(c1)C1(C(=O)N3C(C)(C)C=C2C)C(C#N)=C(N)Oc2cc(O)ccc21 (centres undefined)	-8.3%	-16.9%	?	-14.7%	2.6%	20.1%
Cc1ccsc1C1C(C#N)=C(N)N(N(C)C)C2=C1C(=O)CCC2 (centres undefined)	-0.8%	/	/	-7.4%	14.1µM*	-23.1%
N#Cc1c(-c2ccccc2)nc(SCC(=O)N(c2ccccc2)c2ccccc2)[nH]c1=O	6.5%	28.2µM*	-26.7	-5.9%	12.6µM*	6.7%[10 µM]
COc1ccccc1CNC(=O)c1ccc(OC(C)C)cc1	9.5%	/	/	-1.8%	3.2%	/
O=c1cc(O)c2sc(Nc3ccc(Cl)c(F)c3)nc2[nH]1	-24.7%[9.22 µM]	/	/	-26.4%	/	7.7%[10 µM]
CC1CCN(Cc2nc3c(c(=O)n(C)c(=O)n3C)n2CCN2CCOCC2)CC1	/	/	/	/	/	-9.9%[10 µM]
Cc1ccc(/C=C2\CCC(C3CCCC3)C2=O)cc1 (centres undefined)	-19.0%	-16.5%	-10.7	18.6%	-12.4%	3.9%[10 µM]
CCOC(=O)c1cccc(-n2c(C)cc(C=O)c2C)c1	11.0%	-0.7%	?	2.4%	11.2µM*	4.1%[10 µM]
O=C(CSC1=NC2(CCCCC2)N=C1c1ccccc1)Nc1ccc2c(c1)OCCO2	-12.2%	-13.2%	-23.3	13.5%[2.36 µM]	37.1%	/
CCc1ccc(C=NC23CN4CN(CN(C4)C2)C3)s1	-6.9%	-10.7%	-21.5	8.3%	7.94µM*	-1.5%
COc1ccc(CN(C(=S)Nc2ccccc2)C2CC(=O)N(c3ccc(Cl)cc3)C2=O)cc1 (centres undefined)	1.9%	-12.0%	25.5	0.1%	7.08µM*	-84.5%
O=C1N/C(=N/Nc2ccccc2)S/C1=C\c1ccccc1	-14.2%	10µM*	26.9	-0.5%	5.62µM*	-8.4%
COc1ccc(S(=O)(=O)N(CCc2ccccc2)CC(N)=O)cc1	0.0%[9.22 µM]	/	/	3.6%	7.94µM*	-6.9%[10 µM]
Cc1sc2nc(C3CC3)nc(SCC(=O)N3c4ccccc4CC3C)c2c1C (centres undefined)	0.6%	-13.5%	-108.0*	-0.9%	?	-31.4%
COc1ccc2c(c1)C(=O)N(c1ccccc1)C(=O)C2	25.7%	?	19.0	1.0%	?	11.4%
Cc1ccc(NC(=O)CC2SC3=NCCCN3C2=O)c(C)c1 (centres undefined)	7.8%	-12.1%	4.3	3.3%	1µM*	-10.2%
Cc1ccc(C(=O)NC(=S)NCc2cccnc2)cc1C	-11.9%	/	/	-0.9%	?	-24.8%
CCOc1cc(C)c(S(=O)(=O)Nc2ccc3cn[nH]c3c2)cc1C	?	-19.1%	-10.8	0.1%	?	-72.5%
O=C(c1ccc(C23CC4CC(CC(C4)C2)C3)o1)N1CCOCC1	5.62µM*	-6.2%	?	-2.1%	-6.9%	-26.3%
Cc1cnc(CNc2ncnc3ccc(-c4cccc(C#N)c4)cc23)cn1	/	-7.3%	/	/	-12.8%	-19.9%
Cn1c2ccccc2c2nnc(NN)nc21	-10.1%[9.22 µM]	/	/	-9.8%	/	5.3%[10 µM]
Cc1cccc(C(=O)NC(=S)NNC(=O)COc2c(C)cccc2C)c1	-14.6%	-3.7%	-2.8	4.2%	?	/
CN(C)c1ccc(C2N(c3ccc(F)cc3)C(=O)C3CCCN32)cc1 (centres undefined)	-9.8%	-25.4%	-4.2	-2.7%	0.631µM*	-21.8%
SMILES	HttQ103 aggreg	HPGD inh	PNC inhibitor	CBFb RUNX1 block	ALDH1A1 inh	HTT ATP protect
CCCCCC(=O)NC(Cc1ccc(OC)c([N+](=O)[O-])c1)C(=O)O (centres undefined)	12.2%	/	/	20.6%	12.6µM*	?
COCC(=O)N1CCc2nc(-c3ccc(OC)cc3C)c3c(c2C1)CO[C@@H](c1ccccc1)C3	/	-9.9%	/	0.9%[13.1 µM]	4.0%[13.5 µM]	-42.1%[10 µM]
O=c1c2cn[nH]c2[nH]c(=S)n1-c1cccc2ccccc12	5.4%	-18.4%	-113.4*	3.9%	-10.3%	/
Cc1ccc(O)c(C(=O)c2cc(C#N)c(=O)n(CC3CCCO3)c2)c1 (centres undefined)	-18.2%	-22.3%	-9.5	7.6%	?	22.8%[10 µM]
O=C(OCc1nc2ccccc2s1)c1ccc(Br)s1	0.3%	15.8µM*	?	11.1%	-4.1%	1.8%
CC(C)NC(=O)CSc1nc(N)c(NC(=O)c2ccccc2F)c(=O)[nH]1	16.1%	-3.2%	-91.4*	4.9%	-2.5%	-4.8%[10 µM]
Nn1c(Cc2cccc3ccccc23)nnc1SCn1nnc2ccccc2c1=O	4.3%	-15.9%	?	-3.5%	-0.7%	-2.9%
Cc1ccc(-n2c(SCC(N)=O)nc3c([nH]c4ccccc43)c2=O)cc1	13.8%	-5.2%	?	8.4%	11.2µM*	2.5%[10 µM]
C/C=C/c1ccc2oc(-c3ccc(O)cc3)c(C)c2c1	/	?	/	10.7%	?	-19.5%
COc1ccc(N2C(=O)CC(N(C)CCc3ccc(OC)c(OC)c3)C2=O)cc1 (centres undefined)	27.5%[9.22 µM]	/	/	3.9%	-0.4%	32.6%[10 µM]
CCCn1nc(C(=O)Oc2ccc3c(C)cc(=O)oc3c2)c2ccccc2c1=O	-30.3%	?	?	-3.2%	?	11.1%[10 µM]
C=CCn1cnc2c(c1=O)c1nc3ccccc3nc1n2/N=C/c1cccc(OC)c1	-23.6%	-21.1%	8.0	0.3%	11.2µM*	-13.5%
COc1cccc(-c2cncnc2Nc2ccccc2)c1	/	/	/	/	-3.0%	-33.5%
COc1ccc(-c2cc(-c3cc(C)ccc3O)[nH]n2)cc1	20.1%[9.22 µM]	/	/	5.7%	0.9%	-35.5%[10 µM]
COc1ccc(CNC(=O)c2ccc(S(=O)(=O)N3CCCC3)cc2)cc1OC	4.7%[9.22 µM]	-14.2%	-3.9	-0.6%	10µM*	-1.0%
CO[C@@H]1[C@@H]2OP(=O)(O)OC[C@H]2O[C@H]1n1c(Sc2ccc(Cl)cc2)nc2c(N)ncnc21	/	-4.4%	/	-0.2%	1.9%	-67.3%
COc1ccc(-c2noc(CCC(=O)Nc3ccc(C)c(C)c3)n2)cc1	-23.4%	-7.5%	-4.0	17.9%	-10.7%	1.7%[10 µM]
Cc1cc(NC(=O)CN2C(=O)CC(c3ccco3)Sc3ccccc32)no1 (centres undefined)	-4.6%	-5.0%	-22.9	-2.2%	14.1µM*	-18.4%[10 µM]
Cc1c(N=C2NC(=O)/C(=C/c3cccc([N+](=O)[O-])c3)S2)c(=O)n(-c2ccccc2)n1C	12.2%	2.51µM*	10.6	-0.6%	5.5%	32.9%[10 µM]
O=C(CSc1ncn(-c2ccccc2)n1)c1cccs1	5.5%	8.91µM*	-15.9	4.1%	?	-24.1%
Cc1ccccc1Br	/	-3.0%	/	4.8%[21.7 µM]	?	-6.4%
CSc1ccccc1NC(=O)CN(Cc1ccccc1)S(C)(=O)=O	9.5%	-6.2%	48.9	9.5%	-8.9%	-11.1%[0.074 µM]
CCOC(=O)C1CCN(CC(=O)N2C(C)CCCC2C)CC1 (centres undefined)	-0.1%	-18.9%	-6.9	11.9%	11.2µM*	3.5%[10 µM]
CC(=O)N1CC=CC1(C)C(=O)NCC1CC1 (centres undefined)	/	?	/	13.0%	?	4.5%
Cc1ccc2c(C)nc(NC3=NCN(C(C)C)CN3)nc2c1	/	/	/	/	/	-10.5%[0.074 µM]
